The inhibition is the drop in the measured response relative to a control, in per cent.

This is an account of results in PubChem BioAssay AID2153 (The Scripps Research Institute Molecular Screening Center, 2009).

Structures are written as SMILES. Screen size: about 2,400 compounds; about 2,000 (83%) were called active. The set was probably picked from earlier hits. A selection follows. A number with no mark means an inactive call.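 Rule for the calls: active = inhibition above the solvent-only control well mean plus 3 SD, limit set per screening run (cut at about 23% in these data); inactive = the rest.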

Chain of Guanyl-specific ribonuclease T1 (Aspergillus oryzae (strain ATCC 42149 / RIB 40)) (P00651 whole entry, looked up): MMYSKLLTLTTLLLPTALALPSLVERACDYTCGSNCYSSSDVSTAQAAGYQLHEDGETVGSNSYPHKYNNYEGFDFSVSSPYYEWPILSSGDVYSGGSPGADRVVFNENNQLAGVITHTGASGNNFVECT

The assay has as its target Guanyl-specific ribonuclease T1 (Aspergillus oryzae (strain ATCC 42149 / RIB 40)) (UniProt P00651). Description: RNase T1 inhibitors, counter-screen for TPT1 inhibitor project, biochemical, fluorescence polarization (AID 2153).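 Note: plate controls were DMSO wells with enzyme for no effect and wells without RNase T1 for full effect; inhibitors block cleavage so intact labeled substrate keeps polarization high.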 To be noted: RNase T1 cleavage, 1536-well, at 5 µM, stronger effect = higher value. A general note: Counterscreens check selectivity or assay interference.
`CCOc1ccc2nc(/N=C/c3nc(-c4ccccc4)oc3O)sc2c1`: the inhibition was 65.4% (active).

`CCN(CC)c1ccc(/C=N/Nc2nc(C)cc(C)n2)c(O)c1`: the inhibition is 44.9% (active).

Take `Cc1ccc(-c2nn(-c3ccccc3)cc2/C=C2\SC(=S)N(CCCCCC(=O)O)C2=O)o1`: the inhibition is 73.6% (active).

With `CCOC(=O)C1=C(C)Nc2sc(C(=O)c3ccc(Br)cc3)c(N)c2C1c1ccc(C(=O)OC)cc1` (stereo not given), the inhibition was 37.3% (active).

On to `N#C/C(=C/c1ccc(N2CCOCC2)o1)C(=O)N1CCOCC1`, for which the inhibition is 178% (active).

With `CN(c1ccccc1)c1ccc(/C=c2\s/c(=C(/C#N)C(=O)C(C)(C)C)n(Cc3ccco3)c2=O)cc1`, the inhibition is 125% (active).

On to `CN1C(=O)/C(=C/C=C2\SCCN2C)OC1=S`, for which the inhibition is 165% (active).

For `Cc1ccc2[nH]c(=O)c(CN3CCCCC3)c(-c3ccccc3)c2c1`, the inhibition was 3.06%.

As for `CCN(CC)C(=O)CSC(Nc1cccc(F)c1)=C(C#N)C#N`, the inhibition is 61.1% (active).

For the compound `COc1cc(N2CCCC2)c(OC)cc1/C=C(/C#N)c1cccc(Br)c1`, the inhibition was 91.3% (active).

For the compound `N#CC1=C(N)Oc2c(sc3ccccc23)C1c1ccco1` (stereo not given), the inhibition was 76.9% (active).

In the case of `Cc1cccc(COc2ccccc2/C=N/Nc2ccc([N+](=O)[O-])cc2)c1`, the inhibition was 98.6% (active).

In the case of `Cc1ccc(CC2S/C(=C(/C#N)C(=O)N3CCOCC3)N(c3ccccc3)C2=O)cc1` (stereo not given), the inhibition was 14.3%.

For the compound `CN1/C(=c2/s/c(=C3/C(=O)N(c4ccccc4)NC3=Nc3ccccc3)n(C)c2=O)C(C)(C)c2ccccc21`, the inhibition was 92.8% (active).

On to `Cc1cccn2c(=O)c(/C=C3\SC(=S)N(CC(C)C)C3=O)c(NCCCOC(C)C)nc12`, for which the inhibition was 131% (active).

`Cc1c(C(=O)OC(C)C)sc(NC(=O)c2cccnc2)c1C#N`: the inhibition was 38.8% (active).

Consider `CN1/C(=C\C=C2\N=C(c3ccc(F)cc3)OC2=O)C(C)(C)c2ccccc21`, for which the inhibition was 140% (active).

Regarding `COc1cc(/C=C2/SC(=S)N(Cc3ccccc3)C2=O)cc(OC)c1O`, the inhibition was 108% (active).

Turning to `COC(=O)c1[nH]c2cccc(C)c2c1NC(=O)CN1CCCc2ccccc21`, the inhibition was 29.8% (active).

Take `Cn1c2ccccc2c2cc(/C=C(\NC(=O)c3ccccc3)C(=O)NCC(=O)O)ccc21`: the inhibition is 92.9% (active).

As to `Cc1ccc(CSCC2Nc3ccc(C(=O)N4CCN(c5ccc(F)cc5)CC4)cc3NC2=O)cc1` (stereo not given), the inhibition was 22.8% (active).

Take `Cc1sc2nc(COC(=O)C(NC(=O)c3ccc(Cl)cc3Cl)C(C)C)[nH]c(=O)c2c1C` (stereo not given): the inhibition was 66.8% (active).

For `CCCOc1ccc(Cn2c(O)cc(=O)[nH]c2=O)cc1`, the inhibition was 30.3% (active).

In the case of `CC[n+]1cc(C)ccc1/C=C/c1ccc(N(C)C)cc1`, the inhibition was 51.2% (active).

For the compound `CCOC(=O)/C(C#N)=C/c1ccc(N2CCCCC2)cc1`, the inhibition is 129% (active).

On to `O=C(O)C(c1ccccc1)N1C(=O)/C(=C\c2ccc(-c3cccc(Cl)c3)o2)SC1=S` (stereo not given), for which the inhibition is 146% (active).

For the compound `CC1CCN(C(=O)c2ccc3c(c2)NC(=O)CN3)CC1`, the inhibition was 52.2% (active).

In the case of `Cc1ccc(S(=O)(=O)N(C)c2nc3ccccc3n3c(C(C)C)nnc23)cc1`, the inhibition was 3.03%.

With `CN1C(=O)/C(=C\c2ccc(-c3ccccc3)o2)SC1=S`, the inhibition was 96.2% (active).

`CCN(CC)c1ccc2cc(C(N)=O)/c(=N\NC(=O)c3ccncc3)oc2c1`: the inhibition is 135% (active).

Take `O=C(CN1C(=O)c2ccccc2C1=O)NCc1ccc(C(=O)O)cc1`: the inhibition is 15.9%.

Consider `Cc1cc(/C=N/Nc2ccc([N+](=O)[O-])cn2)c(C)n1-c1cccc(C(=O)O)c1`, for which the inhibition is 62.8% (active).

Regarding `Cc1cc(C)c(/C=C2\C(=O)Nc3ccccc32)[nH]1`, the inhibition was 118% (active).

Consider `NC(=O)c1c(Nc2nc3c(F)cccc3s2)sc2c1CCCC2`, for which the inhibition is 97.8% (active).

Consider `Cn1ccc(=NC=C(C#N)C#N)c2ccccc21`, for which the inhibition is 31.9% (active).

For the compound `O=S(=O)(O)Oc1c[nH]c2ccccc12`, the inhibition is 49.5% (active).

On to `CCOC(=O)/C(C#N)=C/c1ccc(N2CCN(Cc3ccccc3)CC2)cc1`, for which the inhibition was 92.8% (active).

For the compound `Cc1ccc(Nc2ccccc2N)cc1`, the inhibition was 36% (active).

In the case of `CSC1=N/C(=C\C=C\c2cccs2)C(=O)S1`, the inhibition was 64.5% (active).

`Cc1ccc(N=C2NC(=O)/C(=C/C=C/c3ccco3)S2)cc1C`: the inhibition was 30.5% (active).

Turning to `CN=c1scc(-c2cc(OC)ccc2OC)n1/N=C/c1c(C)[nH]c2ccccc12`, the inhibition is 32.1% (active).

Turning to `O=C(NNc1c2ccccc2nc2ccccc12)c1cc2ccccc2cc1O`, the inhibition was 46.8% (active).

For the compound `COc1cc(/C=C2/C(=O)NN(c3cccc(Cl)c3)C2=O)cc(Br)c1O`, the inhibition was 150% (active).

In the case of `Cc1cc(/C=C2/SC(=O)N(CC(=O)N3CCCC3)C2=O)ccc1N1CCOCC1`, the inhibition was 78.1% (active).

As to `CCOc1ccc(/C=C2\SC(=S)N(NC(=O)c3ccncc3)C2=O)cc1OC`, the inhibition was 65.5% (active).

As to `COc1cc(/C=C(\C#N)c2nc3ccccc3[nH]2)ccc1O`, the inhibition was 112% (active).

Take `COc1ccccc1/C=N/Nc1nc(C)c(C(C)=O)s1`: the inhibition was 39.1% (active).

Regarding `CCOC(=O)c1c(CC(C)C)csc1/N=C/C1=C(O)CCCC1=O`, the inhibition is 17.9%.

Consider `C[n+]1ccc(/C=C/c2c[nH]c3ccccc23)cc1`, for which the inhibition was 63.7% (active).

Turning to `Cc1cccc(NC(=O)c2ccc(COc3ccccc3[N+](=O)[O-])o2)n1`, the inhibition is 8.35%.

On to `CC(C)(C)c1ccc(/C=C2\Oc3c(ccc(O)c3CN3CCN(CCO)CC3)C2=O)cc1`, for which the inhibition was 45.6% (active).

As to `N#C/C(=C(/O)COC(=O)COc1ccc(Cl)cc1)c1nc2ccccc2[nH]1`, the inhibition was 50.6% (active).

As to `CCOc1nnc(C)c2c(C)n(-c3cccc(Cl)c3)nc12`, the inhibition was 88.4% (active).

For `O=C(C[n+]1cc(Br)cc2ccccc21)c1ccc(F)cc1`, the inhibition was 54.2% (active).

In the case of `CCCCCCc1cc2cc(-c3nnc(-c4ccccc4)o3)c(=O)oc2cc1O`, the inhibition is 110% (active).

`COc1ccc(Cc2nc(-c3ccccn3)no2)cc1OC`: the inhibition is 13.1%.

On to `Cn1cccc1/C=C1\SC(=S)N(NC(=O)c2ccc(Cl)cc2)C1=O`, for which the inhibition is 113% (active).

Consider `Oc1ccc(/C=N/Nc2nc(-c3ccccc3F)nc3ccccc23)c(O)c1`, for which the inhibition was 41.4% (active).

As for `CCC(c1nnnn1Cc1ccco1)N(Cc1cc2cc(OC)ccc2[nH]c1=O)C1CCCCC1` (stereo not given), the inhibition was 17.9%.

For the compound `CC(=O)c1cc(NC(=O)c2ccccc2)c(=O)oc1/C=C/N(C)C`, the inhibition was 123% (active).
